Screening data (PubChem)
FUS suppressor: suppressors of FUS proteinopathy in yeast; 0.24% of 390,000 active; Potency, µM (titrated, usually from 76.6 µM), most hits filed as activators; S. cerevisiae FUS-expressing, growth rescue, OD600, 24 h;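 further: plate controls were DMSO vehicle for no effect and reference control for full effect; nearly all actives have a fitted effect of over 55% in size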
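Steps: raffinose overnight preculture; dilution to OD 0.005 in 2% galactose minimal medium; compound addition (concentration series); 24hr at 30C, 99% humidity; absorbance read at 600 nm.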
TDP43 rescue: inhibitors of TDP-43 toxicity in yeast; TDP-43 expressing yeast growth rescue, BacTiter-Glo, 24 h; 1.8% of 410,000 active; Potency, µM (series often up to 46.1 µM), inactives show at the highest dose growth rescue (activation), actives largely listed as activators; further: % of control where 0% means no effect; nearly all actives have a fitted effect of over 50% in size
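Yeast expressing TDP-43 (pregrown in raffinose, seeded at OD600=0.02 in galactose medium) exposed to compounds 24 hr at 30 deg C. Growth read by BacTiter-Glo luminescence; rescue of toxicity appears as increased signal.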
Abeta rescue: compounds reversing amyloid beta toxicity in yeast; Potency, µM (doses to about 46.1 µM), most hits filed as activators; 0.063% of 410,000 active; yeast expressing A-beta42, growth rescue, OD600, 48 h; response scale: 0% DMSO, 100% iron-clioquinol control; further: nearly all actives have a fitted effect of over 55% in size
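Yeast A-beta toxicity model in growth medium with pinned compounds, 48 h at 30 C; growth read as absorbance at 600 nm. Normalized to FeCl3/clioquinol equimolar mix (positive) and DMSO (negative).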
aSyn yeast inh: alpha-synuclein toxicity inhibition in yeast; Yeast expressing alpha-synuclein, growth rescue, BacTiter-Glo, 24 h; Potency, µM (series often up to 46.1 µM), for the others: at the top dose growth rescue (activation), usual class: activators; 0.14% of 370,000 active; AID 652106; further: % of control where 0% means no effect; nearly all actives have a fitted effect of over 65% in size
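Readout is rescue of growth in alpha-synuclein-expressing yeast, so inhibitors of toxicity appear as activators. Growth after 24 hr at 30 deg C in galactose medium is quantified by luminescence.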
Active calls of the source: *; i = inactive; u = inconclusive; x = no result shown; [ ] = dose if it differs, or a comment. Most compounds without a hit are left out; they make up all but 2.1% or so of the library. The call rests on the fitted dose curve; in most records, active means well fitted curve in the direction sought with a large enough effect; inconclusive means small, poorly fitted or top-dose-only effect, or another doubt; inactive means no such curve, though single readings can be large; an effect the other way counts as inactive or inconclusive. Potency means the concentration at half of the fitted maximal effect.

SMILES	FUS suppressor	TDP43 rescue	Abeta rescue	aSyn yeast inh
Cc1cccc2c(C(=O)N3CCN(C(=O)c4ccco4)CC3)cc(-c3cccc(Br)c3)nc12	i	28.2µM*	i	10.9%
Cc1cccc(NC(=S)NCc2ccco2)n1	i	u	12.6µM*	0.9%
O=[N+]([O-])c1ccc(Cl)c(/C=N/N2CCN(C3c4ccccc4-c4ccccc43)CC2)c1	x	14.9%	i	0.0%
C#CCn1c(/C=C/c2ccc(Cl)cc2)nc2ccccc21	i	35.5µM*	i	x
O=[N+]([O-])c1ccc(Cl)c(S(=O)(=O)Nc2cccc(S(=O)(=O)NC3=NCCC3)c2)c1	i	-6.7%	i	-2.9%
Cc1c(C(=O)N(C)Cc2ccc(F)cc2)sc(=O)n1Cc1ccc(Cl)c(Cl)c1	i	22.4µM*	u	u
O=C1C=C(c2ccc(CO)cc2)C[C@@H](c2ccc(F)cc2)C1	i	35.5µM*	i	13.7%
COC(=O)C(C)Oc1ccc(-c2nccc(-c3cccs3)n2)cc1 (stereo unspecified)	i	-8.8%	i[9.22 µM]	-10.1%
COc1cc(/C=C2\SC(N3CCC(C)CC3)=NC2=O)ccc1O	i	11.2µM*	i	-9.8%
CCOc1ccc(NC(=O)C(CC)n2nc(-c3ccc(C)c(C)c3)ccc2=O)cc1 (stereo unspecified)	i	18.6%	i	x
CCN(C(=O)CSc1n[nH]c(-c2ccccc2)n1)c1c(N)n(Cc2ccccc2)c(=O)[nH]c1=O	i	15.0%	i	-1.0%
O=C1c2ccccc2-n2c1nc1ccccc1c2=O	i	-14.4%	i	-7.8%
CC1(C(=O)NS(=O)(=O)c2ccc(C#N)cc2)CCN1C(=O)C1(c2ccc(Cl)cc2)CCC1 (stereo unspecified)	i	24.0%	i	-3.6%
NC1=NC[C@H](c2ccccc2)N1CCc1cccc(F)c1	i	3.1%	i	2.5%
Cc1ccc(C(C)C)c2oc(=O)cc(-c3ccc(-c4ccc(C(F)(F)F)cc4)cc3)c12	i	14.6%	i	-0.3%
OC(c1ccc(Cl)cc1)c1ncc(-c2ccc(Oc3ccccc3)cc2)[nH]1 (stereo unspecified)	u	20µM*	i	-1.3%
CC(C)=NOC(=O)c1ccc(-c2ccccc2)cc1	x	22.4µM*	i	-8.4%
O=C(COC(=O)/C=C/c1ccc([N+](=O)[O-])cc1)NCc1ccc2c(c1)OCO2	i	-20.4%	i	-6.9%
COc1cccc(C(O)c2nc(-c3ccc4ccccc4c3)cs2)c1 (stereo unspecified)	u	22.4µM*	i	u
CCOC(=O)c1sc(NC(=O)c2cc(-c3ccccc3C)nc3ccccc23)c(C#N)c1C	i	0.9%	i	-32.3%
CC(C)(C)c1ccc(S(=O)(=O)Nc2noc3ccccc23)cc1	i	20µM*	i	-11.4%
Cc1c(Cl)cccc1NC(=O)C(C)n1nc(C)c2c(C)n(-c3ccccc3)nc2c1=O (stereo unspecified)	i	u	i	x
COc1ccccc1NC(=O)c1ccc([N+](=O)[O-])o1	i	u	i	-71.5%
COc1ccc(C(=O)NC(=S)NNC(=O)c2cnccn2)cc1	i	u	i	u
CCOc1ccc(CNC(=O)c2ccc3c(c2)nc2n3CCOC2)cc1	i	20.9%	i	x
SMILES	FUS suppressor	TDP43 rescue	Abeta rescue	aSyn yeast inh
O=C(N=c1ccn(-c2nc3ccccc3nc2NS(=O)(=O)c2ccc(Cl)cc2)cc1)c1cccs1	i	-8.9%	i	1.6%
CCCC1NC(=O)c2cccnc2-n2c1nc1cc(F)c(F)cc1c2=O (stereo unspecified)	i	12.7%	i	-7.1%
CCCCCCOC(=O)c1ccc(N)cc1	i	12.6µM*	i	1.7%
CCOCCCNC(=O)CN1CCN(S(=O)(=O)c2ccc3c(c2)CCC3)CC1	i	13.7%	i	8.4%
O=S(=O)(Nc1nc2ccccc2nc1Cl)c1ccccc1	i	35.5µM*	i	1.4%
Cc1onc(C(=O)NN)c1-c1csc(COc2ccc(Cl)cc2)n1	i	11.2µM*	i	10.7%
O=c1c2ccccc2n(Cc2ccco2)n1[C@@H](Cc1ccccc1)Cn1cc(-c2ccc(-c3ccccc3)cc2)nn1	17.8µM*	x	x	x
O=C1C=C(c2cccc(Cl)c2O)C[C@@H](c2ccc3c(c2)OCO3)C1	i	3.55µM*	i	u
CC1(Cc2ccccc2F)C(=O)Nc2c(Cl)ccc(Cl)c21 (stereo unspecified)	i	2.2%	i	11.2µM*
COc1cc(CNc2ncnc3c2ncn3[C@H]2CN(Cc3cccc(C(F)(F)F)c3)C[C@@H](COC(C)=O)O2)cc(OC)c1OC	20µM*	17.5%	i	0.8%
O=C1C=C(c2ccc3ccccc3c2)C[C@@H](c2ccc(Cl)cc2)C1	i	15.1%	i	11.8%
COc1cnc(-c2ccccn2)nc1Sc1ccccc1	i	-20.7%	u	-8.8%
CC(C)c1ccc([C@@H]2O[C@H](CCc3ccccc3)Cc3[nH][nH]c(=O)c32)cc1	u	15.8µM*	i	1.5%
CCC(=O)NNC(=S)NC(=O)c1ccc(C)cc1	i	20µM*	u	u
CC1(C)CC2CC(C)(CN2C(=O)COC(=O)c2cc(Cl)cc(Cl)c2N)C1 (stereo unspecified)	i	-10.2%	i	7.3%
COc1ccccc1-c1nnc(-c2ccc(C)cc2)o1	i	-13.8%	i	-6.4%
Cc1ccc(NC(=O)COC(=O)c2c(-c3ccccc3)noc2C)cc1	i	14.7%	i	4.3%[1.84 µM]
Cc1ccc2nc(NC(=O)CSc3nccn3Cc3ccccc3)sc2c1	i	u	u	u
CCN1CCCC1CNC(=O)c1ccc(N2CCCC2=O)cc1 (stereo unspecified)	i	13.4%	i	-1.3%
COc1ccc(-c2cc(-c3ccc(OC)c(OC)c3)n[nH]2)c(O)c1	x	u	i	-6.9%
COC1OC(c2ccccc2)=C(c2ccc(C(N)=O)cc2)c2ccc(F)cc21 (stereo unspecified)	i	0.7%	i	-1.3%
Cc1c(C(=O)N2CCN(S(=O)(=O)c3ccccc3F)CC2)oc2c(Cl)cccc12	u	14.1µM*	i	-0.4%
O=C(c1ccccc1Br)N1CCc2c([nH]c3ccccc23)C1	i	17.8µM*	i	u
Cc1cc(Nc2ccccc2)n(-c2ccc(Br)cc2)n1	i	u	i	11.5%
Cc1ccc(Nc2c(N)c(=O)oc3ccccc23)cc1	i	14.1µM*	i	1.1%
CC(=O)Nc1ccc(S(=O)(=O)N(Cc2ccccc2)Cc2ccccc2)cc1	u	20µM*	i	x
COc1ccc(C2Nc3ccccc3-n3c(-c4ccccc4)c4c(=O)n(C)c(=O)n(C)c4c32)cc1 (stereo unspecified)	u	u	i	x
COc1cccc(NC(=O)N2CCc3nc(Nc4cc(Cl)cc(Cl)c4)ncc3C2)c1	28.2µM*	15.8µM*	u	u
Cc1ccc(Nc2nc(COC(=O)C3CC3)cs2)cc1	i	12.6µM*	i	-24.3%
O=C(Nc1nnc(-c2cccs2)o1)c1cccc(C(F)(F)F)c1	i	7.08µM*	6.31µM*	3.16µM*
